Test in all cases: DAPPL (digital affinity profiling via proximity ligation, sequencing); 10 mM Tris-HCl pH 7.5, 50 mM NaCl, 1 mM DTT, 4% glycerol, room temperature, 30 min; GST-TFs on glutathione beads, 16-mer random dsDNA library, 0.1% formaldehyde crosslink after washing; high values mean tight binding
In one assay the target is T1, FLI1 (Homo sapiens, UniProt Q01543 1-452).
T1 sequence: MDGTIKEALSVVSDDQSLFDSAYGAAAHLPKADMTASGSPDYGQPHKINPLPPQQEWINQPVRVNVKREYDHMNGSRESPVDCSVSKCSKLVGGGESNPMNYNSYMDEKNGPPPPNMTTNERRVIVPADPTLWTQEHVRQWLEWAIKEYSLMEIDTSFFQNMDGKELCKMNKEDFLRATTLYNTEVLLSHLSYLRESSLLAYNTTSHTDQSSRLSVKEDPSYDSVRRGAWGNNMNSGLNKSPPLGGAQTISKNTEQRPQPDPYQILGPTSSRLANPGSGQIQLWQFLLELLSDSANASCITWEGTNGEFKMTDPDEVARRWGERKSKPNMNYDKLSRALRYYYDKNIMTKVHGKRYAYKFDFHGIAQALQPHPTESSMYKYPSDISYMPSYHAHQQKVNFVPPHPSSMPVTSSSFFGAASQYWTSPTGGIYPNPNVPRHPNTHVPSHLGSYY
The settings on record: protein: recombinant; tags: N-terminal GST; dsDNA, one strand shown. The method in brief:
(§1)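 Sequencing on an Illumina NextSeq500 followed washing, crosslinking with 0.1% formaldehyde, proximity ligation (BsaI/T4 ligase, 1 h, 37 °C) and PCR amplification of pools that had been incubated for 30 min at room temperature with 200 nmole of a random double-stranded 16-mer DNA library in Tris/NaCl/DTT/glycerol buffer. Each pool held DNA-barcoded human transcription factors, expressed in yeast as GST fusions and captured on glutathione beads, plus a tag-only sample. Binding signal is a hexamer's read frequency for a factor divided by its frequency in the tag-only sample.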

In another assay the target is T2, ELK1 (Homo sapiens, UniProt P19419 1-428).
T2 sequence: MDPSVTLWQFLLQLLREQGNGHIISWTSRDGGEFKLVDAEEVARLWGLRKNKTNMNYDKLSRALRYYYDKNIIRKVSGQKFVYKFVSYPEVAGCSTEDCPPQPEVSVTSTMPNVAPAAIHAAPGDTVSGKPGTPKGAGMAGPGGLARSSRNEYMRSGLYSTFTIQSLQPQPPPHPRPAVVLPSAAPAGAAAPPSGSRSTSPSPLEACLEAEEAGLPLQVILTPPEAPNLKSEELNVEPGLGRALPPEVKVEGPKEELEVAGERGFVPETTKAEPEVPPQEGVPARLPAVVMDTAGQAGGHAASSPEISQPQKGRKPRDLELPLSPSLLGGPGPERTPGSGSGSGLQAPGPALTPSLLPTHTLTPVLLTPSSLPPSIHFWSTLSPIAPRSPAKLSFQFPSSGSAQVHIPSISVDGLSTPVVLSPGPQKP
The settings on record: protein: recombinant; tags: N-terminal GST; dsDNA, one strand shown. An outline of the steps: as §1

A further assay has as its target T3, GABPA (Homo sapiens, UniProt Q06546 1-454).
T3 sequence: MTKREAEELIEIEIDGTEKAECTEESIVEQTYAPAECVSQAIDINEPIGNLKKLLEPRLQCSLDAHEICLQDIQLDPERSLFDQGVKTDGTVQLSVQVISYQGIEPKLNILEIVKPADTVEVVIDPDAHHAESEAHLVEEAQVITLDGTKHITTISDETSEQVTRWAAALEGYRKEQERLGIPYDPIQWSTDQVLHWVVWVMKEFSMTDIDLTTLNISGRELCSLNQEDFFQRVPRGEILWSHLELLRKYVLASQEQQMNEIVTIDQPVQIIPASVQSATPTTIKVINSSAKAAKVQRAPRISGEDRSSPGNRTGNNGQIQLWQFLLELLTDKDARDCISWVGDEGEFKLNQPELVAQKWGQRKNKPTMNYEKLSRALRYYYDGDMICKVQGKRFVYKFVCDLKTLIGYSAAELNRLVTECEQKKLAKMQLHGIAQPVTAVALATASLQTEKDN
The settings on record: protein: recombinant; tags: N-terminal GST; dsDNA, one strand shown. An outline of the steps:
as §1

The target of another assay is T4, ERG (Homo sapiens, UniProt P11308 1-479).
T4 sequence: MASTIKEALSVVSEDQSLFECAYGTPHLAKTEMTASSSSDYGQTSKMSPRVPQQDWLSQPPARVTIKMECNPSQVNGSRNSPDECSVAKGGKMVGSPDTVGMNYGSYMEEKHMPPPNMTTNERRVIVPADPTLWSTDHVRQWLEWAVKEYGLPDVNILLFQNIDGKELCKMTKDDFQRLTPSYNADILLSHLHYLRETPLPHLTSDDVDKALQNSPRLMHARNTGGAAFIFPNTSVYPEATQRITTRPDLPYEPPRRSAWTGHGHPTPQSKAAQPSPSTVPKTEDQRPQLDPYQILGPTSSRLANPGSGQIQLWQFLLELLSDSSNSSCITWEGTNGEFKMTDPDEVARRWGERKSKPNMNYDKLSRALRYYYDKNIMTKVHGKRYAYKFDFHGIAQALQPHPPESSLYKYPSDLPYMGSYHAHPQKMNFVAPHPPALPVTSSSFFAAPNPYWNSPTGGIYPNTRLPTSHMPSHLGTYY
To be noted: protein: recombinant; tags: N-terminal GST; dsDNA, one strand shown. An outline of the steps:
as §1

The target of another assay is ELF1 (Homo sapiens, UniProt P32519 1-619). To be noted: protein: recombinant; tags: N-terminal GST; dsDNA, one strand shown. An outline of the steps: as §1
Sequence of ELF1 (P32519 whole entry): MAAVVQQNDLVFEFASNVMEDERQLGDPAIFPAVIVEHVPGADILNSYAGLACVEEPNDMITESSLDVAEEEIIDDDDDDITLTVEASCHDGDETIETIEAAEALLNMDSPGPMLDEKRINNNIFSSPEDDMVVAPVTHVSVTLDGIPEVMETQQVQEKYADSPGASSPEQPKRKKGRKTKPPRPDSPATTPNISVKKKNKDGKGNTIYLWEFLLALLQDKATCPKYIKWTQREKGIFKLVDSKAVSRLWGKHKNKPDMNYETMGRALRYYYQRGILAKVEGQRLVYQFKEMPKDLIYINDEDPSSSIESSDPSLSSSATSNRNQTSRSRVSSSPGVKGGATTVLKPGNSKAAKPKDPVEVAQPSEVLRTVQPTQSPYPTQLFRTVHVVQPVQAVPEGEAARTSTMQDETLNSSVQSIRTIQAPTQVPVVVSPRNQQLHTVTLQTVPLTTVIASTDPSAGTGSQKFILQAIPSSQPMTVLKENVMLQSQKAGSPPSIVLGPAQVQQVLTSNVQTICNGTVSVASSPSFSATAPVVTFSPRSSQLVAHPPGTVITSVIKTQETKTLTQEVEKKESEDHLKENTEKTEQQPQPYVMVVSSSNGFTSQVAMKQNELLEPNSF
Another assay deals with T5, EHF (Homo sapiens, UniProt Q9NZC4 1-300).
T5 sequence: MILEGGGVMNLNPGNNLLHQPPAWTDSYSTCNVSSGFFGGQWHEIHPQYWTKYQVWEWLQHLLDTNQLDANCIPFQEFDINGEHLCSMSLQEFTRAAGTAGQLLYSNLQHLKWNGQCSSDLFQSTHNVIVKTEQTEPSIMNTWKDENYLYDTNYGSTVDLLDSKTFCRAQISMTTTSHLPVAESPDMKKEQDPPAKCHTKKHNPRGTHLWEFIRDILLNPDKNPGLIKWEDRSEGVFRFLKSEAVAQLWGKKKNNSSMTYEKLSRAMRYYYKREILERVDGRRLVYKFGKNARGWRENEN
The settings on record: protein: recombinant; tags: N-terminal GST; dsDNA, one strand shown. An outline of the steps: as §1

The target in a further assay is SPI1 (Homo sapiens, UniProt P17947 1-270). To be noted: protein: recombinant; tags: N-terminal GST; dsDNA, one strand shown. The method in brief: as §1
The next assay has as its target SPIB (Homo sapiens, UniProt Q01892 1-262). The settings on record: protein: recombinant; tags: N-terminal GST; dsDNA, one strand shown. An outline of the steps: as §1
The next assay has as its target T6, ELK3 (Homo sapiens, UniProt P41970 1-407).
T6 sequence: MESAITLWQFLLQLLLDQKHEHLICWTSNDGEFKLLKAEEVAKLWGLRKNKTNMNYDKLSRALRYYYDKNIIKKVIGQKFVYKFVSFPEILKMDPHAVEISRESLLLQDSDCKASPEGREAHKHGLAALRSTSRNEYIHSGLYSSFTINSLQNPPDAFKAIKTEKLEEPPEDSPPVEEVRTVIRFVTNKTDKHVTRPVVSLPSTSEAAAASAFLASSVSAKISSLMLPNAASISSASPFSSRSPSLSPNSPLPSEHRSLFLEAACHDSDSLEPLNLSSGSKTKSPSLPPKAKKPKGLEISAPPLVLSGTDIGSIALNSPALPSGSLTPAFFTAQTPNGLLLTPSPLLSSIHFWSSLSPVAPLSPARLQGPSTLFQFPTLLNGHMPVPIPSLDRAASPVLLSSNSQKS
To be noted: protein: recombinant; tags: N-terminal GST; dsDNA, one strand shown. The method in brief:
as §1

The next assay addresses T7, FEV (Homo sapiens, UniProt Q99581 1-238).
T7 sequence: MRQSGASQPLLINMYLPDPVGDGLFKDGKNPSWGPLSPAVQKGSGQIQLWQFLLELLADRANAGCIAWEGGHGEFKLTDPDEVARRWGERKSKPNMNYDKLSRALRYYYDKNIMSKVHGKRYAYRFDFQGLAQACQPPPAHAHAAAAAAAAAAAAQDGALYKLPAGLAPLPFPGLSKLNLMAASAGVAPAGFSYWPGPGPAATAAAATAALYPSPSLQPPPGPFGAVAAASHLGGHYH
To be noted: protein: recombinant; tags: N-terminal GST; dsDNA, one strand shown. An outline of the steps:
as §1

Another assay deals with ETV5 (Homo sapiens, UniProt P41161 1-510). To be noted: protein: recombinant; tags: N-terminal GST; dsDNA, one strand shown. The method in brief:
as §1

For another assay, the target named is HSF1 (Homo sapiens, UniProt Q00613 1-529). To be noted: protein: recombinant; tags: N-terminal GST; chain copies: 3; dsDNA, one strand shown. An outline of the steps:
as §1

In a further assay the target is T8, SPIC (Homo sapiens, UniProt Q8N5J4 1-248).
T8 sequence: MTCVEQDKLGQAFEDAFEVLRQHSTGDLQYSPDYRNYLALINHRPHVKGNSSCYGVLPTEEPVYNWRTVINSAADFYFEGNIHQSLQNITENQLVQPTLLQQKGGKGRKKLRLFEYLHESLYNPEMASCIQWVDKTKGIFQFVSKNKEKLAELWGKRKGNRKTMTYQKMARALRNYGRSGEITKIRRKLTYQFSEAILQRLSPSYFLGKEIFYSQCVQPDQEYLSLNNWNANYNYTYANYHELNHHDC
The settings on record: protein: recombinant; tags: N-terminal GST; dsDNA, one strand shown. An outline of the steps:
as §1

The target in another assay is ELF4 (Homo sapiens, UniProt Q99607 1-663). The settings on record: protein: recombinant; tags: N-terminal GST; dsDNA, one strand shown. An outline of the steps:
as §1

Another assay addresses T9, ELK4 (Homo sapiens, UniProt P28324-2 1-405).
T9 sequence: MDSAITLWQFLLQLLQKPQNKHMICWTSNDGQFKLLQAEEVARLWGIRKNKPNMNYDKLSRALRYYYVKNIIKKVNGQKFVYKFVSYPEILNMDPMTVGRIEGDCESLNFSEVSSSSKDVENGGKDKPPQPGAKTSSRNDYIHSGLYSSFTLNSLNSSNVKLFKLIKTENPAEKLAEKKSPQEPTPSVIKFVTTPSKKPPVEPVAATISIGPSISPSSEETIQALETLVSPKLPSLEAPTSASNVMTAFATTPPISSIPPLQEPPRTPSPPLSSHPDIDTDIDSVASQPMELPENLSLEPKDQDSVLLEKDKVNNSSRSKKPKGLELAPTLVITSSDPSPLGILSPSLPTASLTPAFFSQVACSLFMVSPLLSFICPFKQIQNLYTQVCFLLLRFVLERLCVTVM
To be noted: protein: recombinant; tags: N-terminal GST; dsDNA, one strand shown. The method in brief:
as §1

A further assay addresses T10, ETV2 (Homo sapiens, UniProt O00321 1-342).
T10 sequence: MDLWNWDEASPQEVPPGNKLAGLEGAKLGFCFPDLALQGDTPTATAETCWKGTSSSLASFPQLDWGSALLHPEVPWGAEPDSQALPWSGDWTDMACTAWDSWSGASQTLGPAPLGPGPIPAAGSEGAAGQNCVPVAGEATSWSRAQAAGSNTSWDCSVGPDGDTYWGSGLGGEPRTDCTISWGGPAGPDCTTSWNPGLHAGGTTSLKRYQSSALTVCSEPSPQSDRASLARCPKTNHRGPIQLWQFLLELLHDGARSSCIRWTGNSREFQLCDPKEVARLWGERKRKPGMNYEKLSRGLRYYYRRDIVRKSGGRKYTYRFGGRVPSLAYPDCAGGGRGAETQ
The settings on record: protein: recombinant; tags: N-terminal GST; dsDNA, one strand shown. An outline of the steps: as §1

For a further assay, the target named is T11, ELF3 (Homo sapiens, UniProt P78545 1-371).
T11 sequence: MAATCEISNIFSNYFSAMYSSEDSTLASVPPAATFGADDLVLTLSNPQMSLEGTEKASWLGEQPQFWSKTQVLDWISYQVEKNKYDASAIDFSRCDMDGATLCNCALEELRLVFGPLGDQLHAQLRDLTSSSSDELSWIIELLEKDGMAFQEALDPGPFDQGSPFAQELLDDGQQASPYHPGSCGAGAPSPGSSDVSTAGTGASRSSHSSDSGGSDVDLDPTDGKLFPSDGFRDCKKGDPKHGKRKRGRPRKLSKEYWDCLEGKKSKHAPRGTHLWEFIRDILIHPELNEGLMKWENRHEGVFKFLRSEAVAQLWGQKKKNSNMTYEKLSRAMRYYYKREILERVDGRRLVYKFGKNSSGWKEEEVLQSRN
To be noted: protein: recombinant; tags: N-terminal GST; dsDNA, one strand shown. An outline of the steps:
as §1

The target of the next assay is ETV1 (Homo sapiens, UniProt P50549 1-477). The settings on record: protein: recombinant; tags: N-terminal GST; dsDNA, one strand shown. An outline of the steps:
as §1

Sequence of ELF4 (Q99607 whole entry): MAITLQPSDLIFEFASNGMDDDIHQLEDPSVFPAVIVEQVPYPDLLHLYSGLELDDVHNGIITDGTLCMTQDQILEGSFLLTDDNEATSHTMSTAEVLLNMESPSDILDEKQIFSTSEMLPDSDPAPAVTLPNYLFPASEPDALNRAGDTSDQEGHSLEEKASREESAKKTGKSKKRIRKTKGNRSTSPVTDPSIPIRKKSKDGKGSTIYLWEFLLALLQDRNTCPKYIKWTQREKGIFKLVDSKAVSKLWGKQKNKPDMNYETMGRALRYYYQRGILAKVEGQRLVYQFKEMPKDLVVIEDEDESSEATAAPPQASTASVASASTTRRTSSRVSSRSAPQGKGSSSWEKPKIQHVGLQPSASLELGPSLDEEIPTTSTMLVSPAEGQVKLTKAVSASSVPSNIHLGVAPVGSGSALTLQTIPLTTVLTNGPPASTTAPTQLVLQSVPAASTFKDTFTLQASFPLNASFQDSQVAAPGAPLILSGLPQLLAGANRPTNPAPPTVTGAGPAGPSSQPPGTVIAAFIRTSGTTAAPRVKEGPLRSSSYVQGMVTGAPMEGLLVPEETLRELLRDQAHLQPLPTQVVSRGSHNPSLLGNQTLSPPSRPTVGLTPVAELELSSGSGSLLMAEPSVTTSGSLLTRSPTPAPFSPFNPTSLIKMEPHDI
Sequence of HSF1 (Q00613 whole entry): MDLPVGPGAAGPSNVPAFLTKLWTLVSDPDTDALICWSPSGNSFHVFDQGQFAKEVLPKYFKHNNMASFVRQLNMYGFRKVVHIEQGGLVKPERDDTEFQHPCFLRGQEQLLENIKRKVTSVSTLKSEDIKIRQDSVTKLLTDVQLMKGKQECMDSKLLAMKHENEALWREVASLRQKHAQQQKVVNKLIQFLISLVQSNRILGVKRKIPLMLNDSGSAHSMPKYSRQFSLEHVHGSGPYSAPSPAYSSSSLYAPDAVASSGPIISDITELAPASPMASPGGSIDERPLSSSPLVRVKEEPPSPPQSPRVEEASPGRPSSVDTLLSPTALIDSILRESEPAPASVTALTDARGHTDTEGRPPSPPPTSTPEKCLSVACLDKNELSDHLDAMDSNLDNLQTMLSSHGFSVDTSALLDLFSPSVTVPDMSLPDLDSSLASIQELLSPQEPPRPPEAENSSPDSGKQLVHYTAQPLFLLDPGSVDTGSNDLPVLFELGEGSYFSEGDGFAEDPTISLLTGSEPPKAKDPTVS
Sequence of SPIB (Q01892 whole entry): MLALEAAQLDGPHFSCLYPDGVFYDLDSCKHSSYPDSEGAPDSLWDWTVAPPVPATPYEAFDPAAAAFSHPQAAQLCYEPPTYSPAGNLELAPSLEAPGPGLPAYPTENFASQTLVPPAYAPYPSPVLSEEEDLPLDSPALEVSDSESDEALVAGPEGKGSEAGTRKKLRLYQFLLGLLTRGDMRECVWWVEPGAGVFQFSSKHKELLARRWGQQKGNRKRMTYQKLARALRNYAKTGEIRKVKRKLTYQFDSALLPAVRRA
Sequence of ETV5 (P41161 whole entry): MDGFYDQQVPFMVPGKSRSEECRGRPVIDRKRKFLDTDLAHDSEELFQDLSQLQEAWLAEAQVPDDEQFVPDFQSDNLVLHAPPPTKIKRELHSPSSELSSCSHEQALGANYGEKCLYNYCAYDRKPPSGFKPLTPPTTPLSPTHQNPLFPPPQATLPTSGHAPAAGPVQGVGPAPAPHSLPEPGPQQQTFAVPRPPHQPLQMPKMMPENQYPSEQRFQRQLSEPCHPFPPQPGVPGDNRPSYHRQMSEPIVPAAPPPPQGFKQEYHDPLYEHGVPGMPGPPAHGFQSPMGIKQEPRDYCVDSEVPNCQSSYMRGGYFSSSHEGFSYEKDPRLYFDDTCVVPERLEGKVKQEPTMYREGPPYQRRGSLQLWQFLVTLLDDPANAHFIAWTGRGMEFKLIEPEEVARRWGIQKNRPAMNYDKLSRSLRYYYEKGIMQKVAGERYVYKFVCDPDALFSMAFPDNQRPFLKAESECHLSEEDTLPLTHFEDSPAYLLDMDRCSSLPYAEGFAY
Sequence of ETV1 (P50549 whole entry): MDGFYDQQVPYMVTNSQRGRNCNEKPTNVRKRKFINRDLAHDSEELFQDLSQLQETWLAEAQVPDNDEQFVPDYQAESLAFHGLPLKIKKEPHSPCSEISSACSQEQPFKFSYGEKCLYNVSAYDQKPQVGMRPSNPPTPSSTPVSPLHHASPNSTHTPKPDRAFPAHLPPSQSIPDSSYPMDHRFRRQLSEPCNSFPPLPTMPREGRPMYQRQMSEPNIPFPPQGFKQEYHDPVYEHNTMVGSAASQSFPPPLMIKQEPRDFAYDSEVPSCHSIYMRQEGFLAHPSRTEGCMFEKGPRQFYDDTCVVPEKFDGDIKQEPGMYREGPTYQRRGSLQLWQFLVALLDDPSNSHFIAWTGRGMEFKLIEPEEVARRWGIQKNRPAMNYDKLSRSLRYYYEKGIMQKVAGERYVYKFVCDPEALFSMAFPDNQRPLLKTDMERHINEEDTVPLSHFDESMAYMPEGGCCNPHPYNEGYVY

Take TCCGTC: the binding signal with FLI1 was 1.24 fold enrichment (6-mer frequency, TF over GST control); with ELK1 it was 1.43 fold enrichment (6-mer frequency, TF over GST control); with GABPA, 1.29 fold enrichment (6-mer frequency, TF over GST control); in the assay with ERG it was 1.49 fold enrichment (6-mer frequency, TF over GST control); in the assay with ELF1, 1.36 fold enrichment (6-mer frequency, TF over GST control); in the assay with EHF, 1.41 fold enrichment (6-mer frequency, TF over GST control). Also, the binding signal was 1.28 fold enrichment (6-mer frequency, TF over GST control) with SPI1; 1.56 fold enrichment (6-mer frequency, TF over GST control) with SPIB; 1.47 fold enrichment (6-mer frequency, TF over GST control) in the assay with ELK3; 1.38 fold enrichment (6-mer frequency, TF over GST control) with FEV; 1.31 fold enrichment (6-mer frequency, TF over GST control) in the assay with ETV5; 1.04 fold enrichment (6-mer frequency, TF over GST control) in the assay with HSF1. For the same sequence, the binding signal is 1.38 fold enrichment (6-mer frequency, TF over GST control) with SPIC; 1.42 fold enrichment (6-mer frequency, TF over GST control) with ELF4; 1.3 fold enrichment (6-mer frequency, TF over GST control) with ELK4; 1.35 fold enrichment (6-mer frequency, TF over GST control) in the assay with ETV2; 1.27 fold enrichment (6-mer frequency, TF over GST control) in the assay with ELF3; 1.42 fold enrichment (6-mer frequency, TF over GST control) in the assay with ETV1.

The values are drawn from paper PMC7862700, “An all-to-all approach to the identification of sequence-specific readers for epigenetic DNA modifications on cytosine”.
